Source: PubChem BioAssay (National Center for Advancing Translational Sciences (NCATS))
Most compounds without a hit are left out; they make up all but 3.7% or so of the library.
Tau fibril ThT – inhibitors of human tau fibril formation, thioflavin T binding. Potency, µM (series often up to 57.4 µM), without a hit: at the highest dose activity, negative = inhibition, usual class: inhibitors. P10636. 270,000 tested, 2.1% active. recombinant tau K18 P301L, heparin-induced fibrillization, ThT fluorescence; note: % is set by controls: 0 for no effect and ±100 for the full control effect; nearly all actives have a fitted effect of over 55% in size
Target sequence (P10636 561-689 P618L limits assumed): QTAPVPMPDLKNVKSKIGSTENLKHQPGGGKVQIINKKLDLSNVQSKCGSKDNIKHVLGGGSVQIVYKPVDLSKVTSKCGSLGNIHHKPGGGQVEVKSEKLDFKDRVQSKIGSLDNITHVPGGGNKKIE
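ThT emission at 510 nm, taken 1 hr after adding 30 uM dye, quantifies aggregates formed when 20 uM heparin acts on human tau K18 P301L for 6 hr at 37 C.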
Tau fluor counter – counter-screen for tau fibril formation inhibitors; tau K18 P301L Alexa594 fluorescence, heparin fibrillization; Potency, µM (titrated, usually from 57.7 µM), inactives show top-dose activity change, negative = decrease; 280,000 tested, 0.93% active; AID 1463; note: % is set by controls: 0 for no effect and ±100 for the full control effect; nearly all actives have a fitted effect of over 55% in size
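Human tau K18 P301L (15 uM unlabeled, 0.24 uM Alexa 594-labeled) in 100 mM sodium acetate pH 7 with 20 uM heparin, 6 hr at 37 C. ThT 30 uM added, 1 hr ambient; Alexa 594 FP and total fluorescence read at 555/632 nm.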
Tau FP inhib – tau fibrillization inhibition (FP) | P10636 | K18 P301L tau heparin fibrillization, Alexa594 FP, 6 h | Potency, µM (series often up to 57.7 µM), without a hit: at the highest dose activity, negative = inhibition, actives largely listed as inhibitors | 280,000 tested, 0.39% active | AID 1468; note: % is set by controls: 0 for no effect and ±100 for the full control effect; nearly all actives have a fitted effect of over 55% in size
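Read-out: fluorescence polarization of Alexa 594-labeled tau (0.24 uM), 555 nm excitation, 632 nm emission. Mixtures held 15 uM unlabeled K18 P301L, compound and 20 uM heparin, pH 7 acetate buffer, incubated 6 hr at 37 C.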
HTT aggregate – inhibitors of mutant huntingtin aggregate formation in PC12 cells; PC12 HttQ103-GFP aggregates, Acumen cytometry, 40 h; Potency, µM (highest dose often 46.1 µM), inactives show top-dose activity change, negative = inhibition, usual class: inhibitors; 220,000 tested, 1.1% active; AID 1688; note: % is set by controls: 0 for no effect and ±100 for the full control effect; nearly all actives have a fitted effect of over 60% in size
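Compounds (qHTS titration) were added to PC12 cells expressing an ecdysone-driven HTT exon 1 Q103–GFP fusion after induction with 100 nM tebufenozide. Aggregate formation was measured as GFP objects in cell lysates.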
HTT ATP protect – protects HTT-Q103 PC12 cells, measured by ATP. 230,000 tested, 0.14% active. AID 1471. PC12 HTT-Q103 induced, cytoprotection, ATP luminescence, 40 h. Potency, µM (doses to about 56.4 µM), for the others: cytoprotection (ATP increase), hits mostly activators; note: % of control where 0% means no effect; nearly all actives have a fitted effect of over 45% in size
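Stable PC12 Q103-GFP cells in serum-supplemented, phenol red-free DMEM; induction by tebufenozide at 100 nM final; compound dose series; cell viability quantified luminescently from ATP.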
Starred values were filed as active, the others as inactive; ? = inconclusive; / = no result shown; [ ] = another dose, or the depositor's remark. Calls come from the whole dose curve; as a rule, active = well fitted curve in the direction sought with a large enough effect; inconclusive = small, poorly fitted or top-dose-only effect, or another doubt; inactive = no such curve, though single readings can be large; an effect the other way counts as inactive or inconclusive. Potency is the fitted concentration of half-maximal effect.

SMILES	Tau fibril ThT	Tau fluor counter	Tau FP inhib	HTT aggregate	HTT ATP protect
O=C(Nc1ccc(N2CCN(C(=O)c3ccc(Cl)cc3)CC2)cc1)c1ccc([N+](=O)[O-])o1	13µM*	?	4%	?	-9%[10 µM]
O=C(CSc1nc2ccccc2n1CCc1ccccc1)c1ccc(O)c(O)c1	?	25µM*[quencher]	-3%	?	-14%[10 µM]
COc1ccc(NC(=O)c2c(NCc3cccc(OC)c3)sc3c2CCCC3)cc1	?	?	-16%	/	/
c1ccc(CO[C@H]2NCCN2Cc2ccccc2)cc1	/	/	/	/	7%[10 µM]
Oc1ccc(/C=N/N2CCN(C3c4ccccc4-c4ccccc43)CC2)c(O)c1	-18%	13µM*[quencher]	?	9%	5%
Cc1noc(C)c1CSCC(=O)N1CCN(c2ccc(F)cc2)CC1	?	-5%	-2%	7.9µM*	8%[10 µM]
O=C(CSc1nc2cc3ccccc3cc2[nH]1)Nc1cccc(C(F)(F)F)c1	-6%	?	3.2µM*	/	/
O=C(Nc1cc(Sc2ccccn2)cc([N+](=O)[O-])c1)c1ccc(Cl)cc1	-14%	10µM*[quencher]	-9%	-32%	-17%
COc1cc(/C=C/c2ccc3cccc(OC)c3n2)c(OC(C)=O)c([N+](=O)[O-])c1	2.8µM*	?	?	-1%	-69%
Cc1ccc(O)c(N=Nc2ccc(S(=O)(=O)N3CCCC3)cc2)c1	/	?	10%	-22%[9.22 µM]	12%[10 µM]
Cc1ccc(O)c(NC(=O)c2noc3c2CCCCC3)c1	-11%	25µM*[quencher]	?	-1%	-121%
O=C1CC(SCc2nc3ccccc3[nH]2)C(=O)N1c1cccc(F)c1 (stereo not given)	?	-17%	2%	4µM*	?
COc1c(O)cc2oc(-c3ccc(O)cc3)cc(=O)c2c1O	?	-10%	3%	-1%[9.22 µM]	-46%[10 µM]
CCOC(=O)N1CCC(NC(=O)c2cc3c(-c4ccc(OC)c(OC)c4)nn(C)c3s2)CC1	-7%	-12%	4%	10%	-12%
CCOC(=O)N1CCN(C(=O)C2CCN(S(=O)(=O)CC)CC2)CC1	8%	25µM*[quencher]	?	-16%	-1%
O=c1cc(-c2ccccc2)oc2cc(O)c(O)c(O)c12	25µM*	?	28µM*	/	-12%[1.9 µM]
COc1ccc(NC(=O)N2CCc3nc(-c4ccccc4)c4c(c3C2)CO[C@@H](C)C4)cc1	-3%[11.5 µM]	-2%[11.6 µM]	0%[11.6 µM]	/	-13%[10 µM]
COc1ccccc1NC(=O)c1cnc(SCC(=O)N2CCCc3ccccc32)n(C)c1=O	?	-5%	?	/	/
O=C(NCCN1CCOCC1)c1cc(-c2ccc(Cl)cc2)on1	-6%	-6%	-5%	-2%	-15%
CCOc1cc(/C=C2\N=C(SC)SC2=O)cc([N+](=O)[O-])c1OC(C)=O	3.5µM*	?	-11%	0%	-19%
Cc1cc(C(=O)N/N=C/c2cc(Br)cc([N+](=O)[O-])c2O)c2ccccc2n1	7.9µM*	?	?	?	31%[10 µM]
Cc1cc(-c2ccccc2)nc2cc(C(=O)N(Cc3ccccc3)Cc3ccccc3)nn12	?	-4%	-2%	13µM*	15%[10 µM]
COc1ccc(-c2[nH]c(-c3ccc(C)cc3)nc2SCC(=O)NC2CCCC2)cc1	?	?	7%	-17%	/
CCc1cc(OCCCSc2nc(C)cc(=O)[nH]2)ccc1Cl	?	-11%	4%	35µM*	6%
O=C(NN1C(=O)C2C(C1=O)C1C=CC2C12CC2)c1cccnc1 (stereo not given)	-1%	-2%	-7%	1%	-17%
CC1(N)CCC(C(C)(C)N)CC1 (stereo not given)	/	/	/	/	11%
Clc1cccc(-n2ncc3c(Nc4ccc5c(c4)OCCO5)ncnc32)c1	?	6.3µM*[quencher]	?	/	/
O=C(NN=C1c2ccccc2-c2ccccc21)c1ccccc1Br	7%	4%	-1%	12%	3%
Cc1nn(-c2ccccc2)c2c1C(c1ccccc1)C(C#N)=C(N)O2 (stereo not given)	?	-18%	5%	10%	-14%[10 µM]
Cc1ccccc1C(=O)Nc1ccc(N2CCCC2)cc1	?	?	3%	15%[9.22 µM]	24%[10 µM]
